# Results reported in a collection of fitness landscapes (doi:10.1016/j.celrep.2020.107928).
# The full ranking holds about 81,000 sequences; the median of “one-hybrid fitness for binding NBS DNA” is about -0.1, and the highest 2% start at about 0.36. The full list was thinned out, with the highest values kept by preference.
# B1: Caulobacter ParB omega fusion; a variant is named by its letters at X, in order, B8GW30 (parent)
# chain: MESVVVGEPGMSEGRRGLGRGLSALLGEVDAAPAQAPGEQLGGSREAPIEILQRNPDQPRRTFREEDLEDLSNSIREKGVLQPILVRPSPDTAGEYQIVAGERAWRAAQRAGLKTVPIMVRELDDLAVLEIGIIENVQRADLNVLEEALSYKVLMEKFERTQENIAQTIGKSXSHVANXMRLLXLPDEVQSYLVSGELTAXHARAIAAAADPVALAKQIIEGGLSVRETEALARKAPNLSAGKSKGGRPPRVKDTDTQALESDLSSVLGLDVSIDHRGSTGTLTITYATLEQLDDLCNRLTRGI
# Variants of: B1
# Assay: one-hybrid fitness for binding NBS DNA (the Noc-binding site; scaled: cognate 1, non-cognate 0); higher = stronger binding
# Settings: with NBS DNA site
# In short: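 Selection: bacterial one-hybrid in E. coli USO, HIS3 reporter with the site 19 bp from the promoter, 48 hours at 37°C on M9-minus-histidine plus 0.1 mM IPTG and 5 mM 3-AT. Libraries were Caulobacter ParB with four randomised specificity codons, sequenced on Illumina before and after selection. Fitness is the rescaled log change in variant-to-wild-type read ratio, anchored to the cognate and non-cognate sites.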
row,Variant,one-hybrid fitness for binding NBS DNA
1,SMNN,≤ 0.2
2,YTVM,≤ 0.2
3,DLVK,≤ 0.2
4,HQPS,≤ 0.2
5,VMQT,≤ 0.2
6,SRLY,≤ 0.2
7,RIDV,≤ 0.2
8,AWTG,≤ 0.2
9,PYAQ,≤ 0.2
10,HRAG,≤ 0.2
11,RNYQ,≤ 0.2
12,RCRY,0.363
13,RRNY,0.589
14,RRRY,0.798
15,RCNY,0.221
16,RRYY,0.349
17,RRDY,0.306
18,WRPY,≤ 0.2
19,LPLQ,≤ 0.2
20,QRKR,1.08
21,NRKR,0.309
22,QWKR,0.356
23,QRVR,0.839
24,YQNG,≤ 0.2

row,Variant,one-hybrid fitness for binding NBS DNA
1,TVTR,≤ 0.2
2,LWNE,≤ 0.2
3,YAMR,≤ 0.2
4,YPHD,≤ 0.2
5,LNNS,≤ 0.2
6,RSGW,≤ 0.2
7,YQIT,≤ 0.2
8,RFAL,≤ 0.2
9,AGTL,≤ 0.2
10,QHVQ,0.283
11,QHKH,0.546
12,QHDH,≤ 0.2
13,QHKS,0.655
14,QHKD,≤ 0.2
15,QHKN,0.427
16,QHKG,0.345
17,QHKP,0.255
18,QHKF,0.297
19,QHYQ,≤ 0.2
20,QHVN,≤ 0.2
21,QHKQ,0.404
22,KHEE,≤ 0.2
23,SFKI,≤ 0.2
24,QVDA,≤ 0.2

row,Variant,one-hybrid fitness for binding NBS DNA
1,RIMY,≤ 0.2
2,HVLC,≤ 0.2
3,GDVT,≤ 0.2
4,GYMF,≤ 0.2
5,QQLD,≤ 0.2
6,KQRT,0.225
7,QQLT,0.45
8,KQWT,≤ 0.2
9,NQRT,≤ 0.2
10,QQRT,0.8
11,QQWT,0.44
12,QQLN,≤ 0.2
13,QQET,0.371
14,QQES,0.23
15,QQWC,≤ 0.2
16,QQEI,≤ 0.2
17,FLTY,≤ 0.2
18,KTPC,≤ 0.2
19,PLQH,≤ 0.2
20,TATP,≤ 0.2
21,MRTF,≤ 0.2
22,QQYT,0.473
23,QQHT,0.535
24,QQQY,0.247

row,Variant,one-hybrid fitness for binding NBS DNA
1,QQGM,0.202
2,QQHC,≤ 0.2
3,QQHM,≤ 0.2
4,QQQT,0.449
5,QQQM,≤ 0.2
6,QQGT,0.475
7,QQGD,≤ 0.2
8,DQYT,≤ 0.2
9,SAFG,≤ 0.2
10,IKRQ,≤ 0.2
11,STKR,0.254
12,FDSL,≤ 0.2
13,VKGK,≤ 0.2
14,DTSI,≤ 0.2
15,QQCS,0.356
16,QQCN,≤ 0.2
17,QQSP,≤ 0.2
18,QQCT,0.528
19,QQST,0.516
20,QQSD,≤ 0.2
21,QYKN,0.366
22,QYKL,0.246
23,QYKE,0.213
24,QYLD,≤ 0.2

row,Variant,one-hybrid fitness for binding NBS DNA
1,QYRY,0.486
2,QYDY,≤ 0.2
3,QYLT,0.383
4,QYKY,0.479
5,QYLN,≤ 0.2
6,QYVY,≤ 0.2
7,QYFY,≤ 0.2
8,QYGY,≤ 0.2
9,VANF,≤ 0.2
10,NCLY,≤ 0.2
11,QFRV,≤ 0.2
12,SHNY,≤ 0.2
13,QQPF,≤ 0.2
14,TSAQ,≤ 0.2
15,HDDG,≤ 0.2
16,CDFR,≤ 0.2
17,SYFG,≤ 0.2
18,LSYG,≤ 0.2
19,QYKH,0.569
20,QYWN,≤ 0.2
21,QYKF,0.229
22,QYCT,0.419
23,QYWY,≤ 0.2
24,QYCG,≤ 0.2

row,Variant,one-hybrid fitness for binding NBS DNA
1,QYLM,≤ 0.2
2,QYKM,0.369
3,QYKG,0.294
4,QYWT,0.378
5,QYCY,≤ 0.2
6,QYPM,≤ 0.2
7,LVLD,≤ 0.2
8,GKTG,≤ 0.2
9,TVSI,≤ 0.2
10,MEAE,≤ 0.2
11,YPFW,≤ 0.2
12,SPYH,≤ 0.2
13,HDPT,≤ 0.2
14,NGHF,≤ 0.2
15,GEAN,≤ 0.2
16,SSSE,≤ 0.2
17,QYVT,0.363
18,QYYK,≤ 0.2
19,QYHC,≤ 0.2
20,QYPT,0.255
21,QYST,0.413
22,QYHT,0.417
23,QYKK,0.398
24,QYRK,0.36

row,Variant,one-hybrid fitness for binding NBS DNA
1,QYSS,0.357
2,QYKT,0.722
3,QYHQ,≤ 0.2
4,QYSH,≤ 0.2
5,VTAR,≤ 0.2
6,SYLG,≤ 0.2
7,HAQP,≤ 0.2
8,GPML,≤ 0.2
9,SDVP,≤ 0.2
10,IIPF,≤ 0.2
11,PDHK,≤ 0.2
12,MVPA,≤ 0.2
13,MAQR,≤ 0.2
14,QYIT,0.355
15,QYKD,0.212
16,QYAS,0.327
17,QYKP,0.232
18,QYDM,≤ 0.2
19,QYAT,0.427
20,QYRM,0.394
21,QYFT,0.335
22,QYYT,0.352
23,QYKS,0.643
24,QYYM,≤ 0.2

row,Variant,one-hybrid fitness for binding NBS DNA
1,QYRT,0.733
2,SPCH,≤ 0.2
3,YMAS,≤ 0.2
4,ELYR,≤ 0.2
5,YQKG,≤ 0.2
6,QERT,≤ 0.2
7,TNGI,≤ 0.2
8,RKFP,≤ 0.2
9,RKAP,≤ 0.2
10,RKAS,0.597
11,RKFN,≤ 0.2
12,RKFS,0.435
13,RKAD,≤ 0.2
14,EDSG,≤ 0.2
15,VTLK,≤ 0.2
16,ISMT,≤ 0.2
17,SRDR,≤ 0.2
18,QSYN,≤ 0.2
19,QCYN,≤ 0.2
20,QPRN,≤ 0.2
21,QSRN,0.374
22,QSDN,≤ 0.2
23,QCRN,0.482
24,KTCN,≤ 0.2

row,Variant,one-hybrid fitness for binding NBS DNA
1,LIAD,≤ 0.2
2,LNLA,≤ 0.2
3,QQKI,0.399
4,QQDI,≤ 0.2
5,QQRI,0.383
6,QQYI,≤ 0.2
7,QQFI,≤ 0.2
8,QQVI,≤ 0.2
9,ESLH,≤ 0.2
10,QAYS,0.305
11,QARS,0.644
12,QAYH,≤ 0.2
13,QAIS,≤ 0.2
14,QARH,0.529
15,QARN,0.349
16,TNFS,≤ 0.2
17,TAIV,≤ 0.2
18,LTFR,≤ 0.2
19,SLFT,≤ 0.2
20,ITST,≤ 0.2
21,SLTL,≤ 0.2
22,QRDS,0.468
23,QRNF,0.327
24,QRNS,0.716

row,Variant,one-hybrid fitness for binding NBS DNA
1,QPDS,≤ 0.2
2,QRNE,0.276
3,YEPF,≤ 0.2
4,HTTL,≤ 0.2
5,YPNR,≤ 0.2
6,EHEC,≤ 0.2
7,THMK,≤ 0.2
8,KRHR,0.616
9,KSHR,≤ 0.2
10,KRQR,0.552
11,KCQR,≤ 0.2
12,KPGR,≤ 0.2
13,KPWR,≤ 0.2
14,KCGR,≤ 0.2
15,DRQR,≤ 0.2
16,KRGR,0.557
17,KRWR,0.578
18,KSWR,≤ 0.2
19,KCHR,≤ 0.2
20,NSRQ,≤ 0.2
21,TYKN,≤ 0.2
22,HHDR,≤ 0.2
23,DNHG,≤ 0.2
24,DRLR,≤ 0.2

row,Variant,one-hybrid fitness for binding NBS DNA
1,KRER,0.368
2,KCER,≤ 0.2
3,NRSR,≤ 0.2
4,KCLR,≤ 0.2
5,KSER,≤ 0.2
6,KRLR,0.456
7,KRNR,0.661
8,KCSR,≤ 0.2
9,KCNR,0.223
10,KRDR,0.336
11,KRSR,0.561
12,IRGF,≤ 0.2
13,RLMT,0.335
14,QCPH,≤ 0.2
15,TMHT,≤ 0.2
16,KRCR,0.55
17,KRRK,0.319
18,KRYR,0.545
19,KCYR,≤ 0.2
20,KRPR,0.239
21,NRCR,≤ 0.2
22,KPYR,≤ 0.2
23,KCCR,≤ 0.2
24,KRRR,0.787

row,Variant,one-hybrid fitness for binding NBS DNA
1,KRRD,≤ 0.2
2,KRIR,0.378
3,KCIR,≤ 0.2
4,GERG,≤ 0.2
5,HQHR,≤ 0.2
6,VMTL,≤ 0.2
7,CRHA,≤ 0.2
8,HMKG,≤ 0.2
9,THLW,≤ 0.2
10,GMMA,≤ 0.2
11,QPRE,≤ 0.2
12,QTKE,0.378
13,QTRE,0.405
14,QTYE,≤ 0.2
15,QTDE,≤ 0.2
16,QRVE,≤ 0.2
17,QSRE,0.22
18,QCKE,0.297
19,QRYE,0.207
20,QRKE,0.368
21,QTVE,≤ 0.2
22,QCRE,0.369
23,DNPC,≤ 0.2
24,TLCS,≤ 0.2

row,Variant,one-hybrid fitness for binding NBS DNA
1,AKQC,≤ 0.2
2,YPSA,≤ 0.2
3,VEHK,≤ 0.2
4,IPPG,≤ 0.2
5,NQDG,≤ 0.2
6,HSKR,≤ 0.2
7,CSCG,≤ 0.2
8,RDNI,≤ 0.2
9,RVSC,≤ 0.2
10,RVSS,0.39
11,RVSR,0.439
12,RVSN,≤ 0.2
13,RVSP,≤ 0.2
14,RVST,0.463
15,RVSH,≤ 0.2
16,RVSF,≤ 0.2
17,RVSD,≤ 0.2
18,TKDA,≤ 0.2
